Records with an inconclusive call do not appear. Where a structure was tested more than once in an assay, its records may differ in their call. Activity calls are given as the source filed them. Unless noted, the call rests on the fitted dose curve; in most records, active means well fitted curve in the direction sought with a large enough effect in the repeat runs; inconclusive means weak or mixed curves; inactive means no such curve, though single readings can be large; an effect the other way counts as inactive or inconclusive.
Key:
[1] = qHTS assay to identify small molecule antagonists of the androgen receptor (AR) signaling pathway using the MDA cell line in the presence of 0.5 nM R1881 - cell viability counter screen (AID 1259242); further: nearly all actives have a fitted effect of over 45% in size
Summary of the method: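 Viability of MDA-kb2 cells was multiplexed with the luciferase AR readout; after 16 hr with compounds and R1881 at 0.5 nM final, CellTiter-Fluor fluorescence was recorded.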

[2] = biological target: Androgen receptor (Homo sapiens) (UniProt P10275); assay: qHTS assay to identify small molecule antagonists of the androgen receptor (AR) signaling pathway using the MDA cell line in the presence of 0.5 nM R1881 (AID 1259243); further: nearly all actives have a fitted effect of over 50% in size
Summary of the method: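 Reporter cells cultured without CO2 receive test chemicals, then 0.5 nM R1881 final; after 16 hr at 37C, ONE-Glo is added and light output recorded.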

[3] = biological target: Estrogen receptor (Homo sapiens) (UniProt P03372); assay: qHTS assay to identify small molecule antagonists of the estrogen receptor alpha (ER-alpha) signaling pathway using the BG1 cell line in the presence of 0.1 nM 17-beta-estradiol (AID 1259244); further: nearly all actives have a fitted effect of over 50% in size
Summary of the method: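 Estradiol at 0.1 nM (final) stimulates the endogenous ER-alpha of VM7Luc4E2 cells carrying an ERE-driven luciferase; compounds are co-incubated 22 h at 37C and luciferase output quantified by luminescence.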

[4] = qHTS assay to identify small molecule HDAC inhibitors (AID 1259364);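 further: wild-type HCT-116 cells with endogenous class I/II HDAC activity; top concentration of the series differs between compounds; nearly all actives have a fitted effect of over 45% in size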
Summary of the method: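 Read-out: luminescence of HDAC-Glo I/II reagent, 30 min RT, reflecting class I/II deacetylase activity in whole HCT-116 cells pre-exposed 2 h to DMSO-dissolved compounds.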

[5] = qHTS assay to identify small molecule HDAC inhibitors - cell viability counter screen (AID 1259365); further: series mostly up to about 92 µM; nearly all actives have a fitted effect of over 50% in size
Summary of the method: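 After overnight seeding at 1,500 cells per well, wild-type HCT-116 cultures took up compounds in DMSO for 2hr at 37 C. Viable cell content came from luminescence with CellTiter-Glo.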

[6] = qHTS assay to identify small molecule agonists of the sonic hedgehog signaling (Shh) pathway - cell viability counter screen (AID 1259366); further: nearly all actives have a fitted effect of over 50% in size; further: potency means the concentration at half of the fitted maximal effect
Summary of the method: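 Same-well cytotoxicity read. Gli1-Luc reporter 3T3 cells; compounds 24hr, 37C/5% CO2; CellTiter-Fluor fluorescence.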

[7] = qHTS assay to identify small molecule antagonists of the sonic hedgehog signaling (Shh) pathway - cell viability counter screen (AID 1259367); further: nearly all actives have a fitted effect of over 55% in size
Summary of the method: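 After a 4 hr settling period, 3T3 Gli1-Luc cells were treated with DMSO-dissolved chemicals and conditioned medium, kept 24 hr at 37C in 5% CO2, and assayed for viability by CellTiter-Fluor fluorescence following 1 hr reagent incubation.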

[8] = qHTS assay to identify small molecule agonists of the sonic hedgehog signaling (Shh) pathway (AID 1259368; calls by dose curve;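 further: NIH/3T3-derived 3T3Gli1-Luc cells carrying a stable Gli1-driven firefly luciferase reporter; series mostly up to about 92 µM; nearly all actives have a fitted effect of over 15% in size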)
Summary of the method: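 A Gli1 transcriptional response element controlled firefly luciferase in 3T3Gli1-Luc cells. Compounds and a positive control were added 4 hr after plating, and cells were incubated a further 24 hr at 37 C before luminescence detection.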

[9] = qHTS assay to identify small molecule antagonists of the sonic hedgehog signaling (Shh) pathway (AID 1259369; calls by dose curve; further: nearly all actives have a fitted effect of over 45% in size; further: potency means the concentration at half of the fitted maximal effect)
Summary of the method: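 For antagonist detection, the reporter line received test compounds together with conditioned medium, incubated 24hr at 37 C, 5% CO2, then luminescence was recorded following 30min room-temperature luciferase reagent incubation.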

[10] = biological target: Estrogen receptor beta (Homo sapiens) (UniProt Q92731); assay: qHTS assay to identify small molecule agonists of the estrogen receptor beta (ER-beta) signaling pathway (AID 1259377; active means well fitted activation curve with a large enough effect in the signal ratio in the repeat runs, not every such curve was filed as active; the % refers to the signal ratio)
Summary of the method: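 Read-out: beta-lactamase FRET fluorescence. Cell line: ER-beta-UAS-bla HEK293T in 2% charcoal-stripped FBS. Exposure: 16 hr at 37C. Substrate step: 2 h at room temperature.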

[11] = biological target: Estrogen receptor beta (Homo sapiens) (UniProt Q92731); assay: qHTS assay to identify small molecule antagonists of the estrogen receptor beta (ER-beta) signaling pathway (AID 1259378; active means well fitted inhibition curve with a large enough effect in the signal ratio in the repeat runs, not every such curve was filed as active; the % refers to the signal ratio)
Summary of the method: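 ER-beta-UAS-bla HEK293T (GripTite) cells in 2% charcoal-stripped FBS medium were preincubated 6 hr at 37C, dosed with compound, then stimulated with 1 nM E2 (final) for 16 hr; beta-lactamase reporter read by B/G FRET fluorescence after 2 hr substrate loading.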

[12] = qHTS assay to identify small molecule agonists of the androgen receptor (AR) signaling pathway in the presence of an antagonist - cell viability counter screen (AID 1259379);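 further: MDA-kb2 human breast cancer cells carrying an MMTV luciferase reporter; series mostly up to about 92 µM; nearly all actives have a fitted effect of over 25% in size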
Summary of the method: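 Seed MDA-kb2 at 3,000 cells/well; incubate 5 hr, 37C, 0% CO2. Add nilutamide to 3.0uM final, then pin compounds at 15 concentrations. Incubate 16 hr. Add CellTiter-Fluor at 15 hr, read fluorescence after 1 hr.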

[13] = qHTS assay to identify small molecule agonists of the estrogen receptor beta (ER-beta) signaling pathway - cell viability counter screen (AID 1259380); further: nearly all actives have a fitted effect of over 30% in size; further: potency means the concentration at half of the fitted maximal effect
Summary of the method: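 CellTiter-Glo read, 30 min RT, same wells as bla assay; cells ER-beta-UAS-bla HEK293T; 16 hr compound, 37C; medium 2% charcoal-stripped FBS.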

[14] = biological target: Androgen receptor (Homo sapiens) (UniProt P10275); assay: qHTS assay to identify small molecule agonists of the androgen receptor (AR) signaling pathway in the presence of an antagonist (AID 1259381; calls by dose curve; further: nearly all actives have a fitted effect of over 15% in size)
Summary of the method: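 Test compounds at 15 concentrations were incubated for 16hr with MDA-kb2 reporter cells in presence of 3.0uM nilutamide (final). Signal: ONE-Glo luciferase luminescence.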

[15] = qHTS assay to identify small molecule antagonists of the estrogen receptor beta (ER-beta) signaling pathway - cell viability counter screen (AID 1259382); further: series mostly up to about 92 µM; nearly all actives have a fitted effect of over 55% in size
Summary of the method: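 In this multiplexed counter screen, cells were seeded at 2,000 per well in medium with 2% charcoal-stripped FBS and incubated 6 hr before compound and 1nM final E2 were added. Sixteen hours later, ATP-based luminescence reported viability.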

[16] = biological target: Estrogen receptor (Homo sapiens) (UniProt P03372); assay: qHTS assay to identify small molecule agonists of the estrogen receptor alpha (ER-alpha) signaling pathway in the presence of an antagonist (AID 1259383; calls by dose curve; further: top concentration of the series differs between compounds; nearly all actives have a fitted effect of over 15% in size)
Summary of the method: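 Stably transfected VM7Luc4E2 reporter cells, kept 5 days in charcoal-stripped serum, received ICI-182,780 at 10.0nM final before compound addition. Following 22hr incubation at 37C and 5% CO2, luciferase signal was read by luminescence.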

[17] = qHTS assay to identify small molecule agonists of the estrogen receptor alpha (ER-alpha) signaling pathway in the presence of an antagonist - cell viability counter screen (AID 1259386);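 further: series mostly up to about 92 µM; cells exposed to compounds for 22 h at 37 °C before the viability read; nearly all actives have a fitted effect of over 30% in size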
Summary of the method: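 Viability counter screen using VM7Luc4E2 (full-length ER-alpha, four ERE-luciferase). The cells were treated with compounds alongside ICI-182,780 10.0nM for 22hr, and live-cell protease fluorescence was quantified with CellTiter-Fluor.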

[18] = qHTS assay to identify small molecule agonists or antagonists of the thyroid stimulating hormone receptor (TSHR) signaling pathway - wild type cell line counter screen (AID 1259384; calls by dose curve)
Summary of the method: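 Wild-type HEK293 cells were plated 18 h at 37 C/5% CO2, pin-dosed with compound plus Ro20-1724 medium, held 30 min at room temperature, then given cAMP-d2 and anti-cAMP-cryptate; fluorescence was read after 1 h. Fifteen concentrations, triplicate.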

[19] = biological target: Thyrotropin receptor (Homo sapiens) (UniProt P16473); assay: qHTS assay to identify small molecule antagonists of the thyroid stimulating hormone receptor (TSHR) signaling pathway (AID 1259385; calls by dose curve; further: nearly all actives have a fitted effect of over 20% in size; further: potency means the concentration at half of the fitted maximal effect)
Summary of the method: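 TSHR-HEK293 cells were plated and held 18 h at 37C/5% CO2, then given compound plus Ro20-1724 and stimulated with TSH at 1.5 ng/mL final. After 30 min at room temperature, cAMP was detected with cAMP-d2/anti-cAMP-cryptate (1 h) by fluorescence.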

[20] = qHTS assay to identify small molecule phospholipidosis (PLD) inducers (AID 1259344; active means well fitted curve in the direction sought with a large enough effect; an effect the other way counts as inactive or inconclusive; further: potency means the concentration at half of the fitted maximal effect)
Summary of the method: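 HepG2 cells grown on collagen I take up LipidTOX Red while exposed to compound for 24 h; after fixation they are imaged at 20x and pit metrics are extracted.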
On the % scale 0 is the no-effect control and ±100 the full control effect.

Estrogen receptor (Homo sapiens), sequence (P03372 whole entry, looked up): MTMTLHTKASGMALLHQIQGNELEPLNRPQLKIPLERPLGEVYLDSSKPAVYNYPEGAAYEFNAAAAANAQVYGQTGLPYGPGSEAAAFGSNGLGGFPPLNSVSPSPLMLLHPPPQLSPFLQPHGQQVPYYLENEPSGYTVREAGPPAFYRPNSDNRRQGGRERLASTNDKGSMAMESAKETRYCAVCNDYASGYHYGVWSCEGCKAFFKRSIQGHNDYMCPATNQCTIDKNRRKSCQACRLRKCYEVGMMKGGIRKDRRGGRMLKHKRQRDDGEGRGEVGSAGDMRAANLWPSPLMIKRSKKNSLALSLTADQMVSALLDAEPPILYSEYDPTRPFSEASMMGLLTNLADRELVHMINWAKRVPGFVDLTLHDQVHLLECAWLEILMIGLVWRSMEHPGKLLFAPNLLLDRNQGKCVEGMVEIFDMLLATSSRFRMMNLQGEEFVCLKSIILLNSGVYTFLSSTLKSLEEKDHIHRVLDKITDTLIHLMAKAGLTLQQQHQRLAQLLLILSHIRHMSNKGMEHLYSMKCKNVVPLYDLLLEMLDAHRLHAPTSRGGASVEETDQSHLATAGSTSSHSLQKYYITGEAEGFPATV
Androgen receptor (Homo sapiens), sequence (P10275 whole entry, looked up): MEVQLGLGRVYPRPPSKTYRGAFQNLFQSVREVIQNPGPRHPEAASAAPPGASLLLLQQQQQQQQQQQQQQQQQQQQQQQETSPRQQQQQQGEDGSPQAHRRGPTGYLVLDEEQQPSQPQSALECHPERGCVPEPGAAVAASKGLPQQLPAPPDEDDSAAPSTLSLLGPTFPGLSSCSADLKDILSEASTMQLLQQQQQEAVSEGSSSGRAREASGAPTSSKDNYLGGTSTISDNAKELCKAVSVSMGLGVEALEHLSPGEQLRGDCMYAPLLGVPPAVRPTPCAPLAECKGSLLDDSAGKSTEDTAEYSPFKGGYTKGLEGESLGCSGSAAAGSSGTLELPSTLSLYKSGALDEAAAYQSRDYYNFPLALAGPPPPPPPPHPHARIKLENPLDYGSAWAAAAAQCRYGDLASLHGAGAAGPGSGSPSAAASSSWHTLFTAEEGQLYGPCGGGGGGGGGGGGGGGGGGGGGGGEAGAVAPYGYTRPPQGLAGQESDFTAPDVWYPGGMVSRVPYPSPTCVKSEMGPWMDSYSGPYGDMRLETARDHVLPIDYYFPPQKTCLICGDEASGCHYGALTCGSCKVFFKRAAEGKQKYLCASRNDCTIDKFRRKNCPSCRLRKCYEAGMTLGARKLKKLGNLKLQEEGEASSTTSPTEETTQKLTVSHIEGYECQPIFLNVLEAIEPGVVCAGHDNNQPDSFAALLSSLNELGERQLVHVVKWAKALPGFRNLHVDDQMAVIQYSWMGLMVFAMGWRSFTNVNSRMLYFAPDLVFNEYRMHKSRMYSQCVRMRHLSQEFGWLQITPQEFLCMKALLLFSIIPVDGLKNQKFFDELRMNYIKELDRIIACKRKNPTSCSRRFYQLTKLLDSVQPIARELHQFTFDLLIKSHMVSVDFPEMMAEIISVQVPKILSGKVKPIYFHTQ
Thyrotropin receptor (Homo sapiens), sequence (P16473 whole entry, looked up): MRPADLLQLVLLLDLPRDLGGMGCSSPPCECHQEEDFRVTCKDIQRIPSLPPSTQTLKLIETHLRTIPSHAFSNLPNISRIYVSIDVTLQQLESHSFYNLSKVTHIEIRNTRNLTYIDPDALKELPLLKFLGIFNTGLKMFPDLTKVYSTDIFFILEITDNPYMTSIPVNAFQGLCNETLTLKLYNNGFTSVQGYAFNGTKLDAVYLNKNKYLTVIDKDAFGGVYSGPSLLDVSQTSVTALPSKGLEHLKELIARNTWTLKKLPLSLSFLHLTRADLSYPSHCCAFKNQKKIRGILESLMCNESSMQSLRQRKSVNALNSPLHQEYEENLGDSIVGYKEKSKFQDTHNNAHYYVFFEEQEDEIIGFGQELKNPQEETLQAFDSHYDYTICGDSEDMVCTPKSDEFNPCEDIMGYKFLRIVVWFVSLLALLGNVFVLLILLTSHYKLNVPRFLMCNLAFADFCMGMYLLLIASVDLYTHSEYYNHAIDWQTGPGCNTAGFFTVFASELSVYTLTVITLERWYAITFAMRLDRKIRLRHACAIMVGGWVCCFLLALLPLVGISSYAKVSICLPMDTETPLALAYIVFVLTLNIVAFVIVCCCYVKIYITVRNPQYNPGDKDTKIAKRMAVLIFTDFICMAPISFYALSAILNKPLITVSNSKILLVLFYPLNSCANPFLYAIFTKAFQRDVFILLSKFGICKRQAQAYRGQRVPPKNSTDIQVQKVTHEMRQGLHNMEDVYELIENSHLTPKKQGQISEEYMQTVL
Estrogen receptor beta (Homo sapiens), sequence (Q92731 whole entry, looked up): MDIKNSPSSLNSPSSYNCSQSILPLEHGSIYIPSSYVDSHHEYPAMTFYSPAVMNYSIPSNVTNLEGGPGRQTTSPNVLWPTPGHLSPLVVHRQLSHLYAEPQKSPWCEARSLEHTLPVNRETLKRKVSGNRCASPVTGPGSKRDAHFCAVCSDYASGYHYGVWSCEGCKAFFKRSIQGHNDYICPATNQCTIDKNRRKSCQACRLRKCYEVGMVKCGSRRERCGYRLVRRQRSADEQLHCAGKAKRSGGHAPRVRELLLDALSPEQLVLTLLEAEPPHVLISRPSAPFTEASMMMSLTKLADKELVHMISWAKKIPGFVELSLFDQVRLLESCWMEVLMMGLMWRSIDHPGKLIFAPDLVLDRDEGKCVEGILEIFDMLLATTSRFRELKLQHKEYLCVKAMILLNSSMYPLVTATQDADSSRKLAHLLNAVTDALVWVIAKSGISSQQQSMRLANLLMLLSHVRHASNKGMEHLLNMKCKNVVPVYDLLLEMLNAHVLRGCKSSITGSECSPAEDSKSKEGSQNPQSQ

CN(C)CCN(Cc1ccsc1)c1ccccn1
inactive: Potency [1] | Potency [2] | Potency [3] | Potency [4] | Potency [5] | Potency [6] | Potency [7] | outcome [8] | Potency [9] | Potency [10] | Potency [11] | Potency [12] | Potency [13] | Potency [14] | Potency [15] | Potency [16] | Potency [17]

c1ccc(-c2ccccn2)nc1
inactive: Potency [1] | Potency [2] | Potency [3] | Potency [4] | Potency [5] | Potency [6] | Potency [7] | outcome [8] | Potency [9] | Potency [10] | Potency [12] | Potency [13] | Potency [14] | Potency [15] | Potency [16] | Potency [18] | Potency [19] | Potency [17]

O=C(c1ccc(F)cc1)C1CCN(CCn2c(=S)[nH]c3ccccc3c2=O)CC1
inactive: Potency [1] | Potency [2] | Potency [4] | Potency [5] | Potency [6] | Potency [7] | outcome [8] | Potency [9] | Potency [12] | Potency [14] | Potency [18] | Potency [19]

C/C(=C(\CCOP(=O)(O)O)SC(=O)c1ccccc1)N(C=O)Cc1cnc(C)nc1N
inactive: viability change, negative = cytotoxic [1] 2.34% [at 8.39 µM] | activity, negative = inhibition [2] 2.6% [at 8.39 µM] | Potency [20] | activity change, negative = inhibition [4] -1.49% [at 8.39 µM] | viability change, negative = cytotoxic [6] -1.58% [at 8.39 µM] | viability change, negative = cytotoxic [7] 0.0493% [at 8.39 µM] | activity change, negative = inhibition [9] 1.8% [at 8.39 µM] | activity change, negative = cytotoxicity [12] 1.6% [at 8.39 µM] | activity change, negative = cytotoxicity [13] 7.29% [at 8.39 µM] | activation [14] -1.54% [at 8.39 µM] | activity change, negative = cytotoxicity [15] 2.09% [at 8.39 µM] | activation [16] 0.094% [at 8.39 µM] | cAMP activity change [18] -0.23% [at 8.39 µM, hits give high values] | activity change, negative = inhibition [19] -1.28% [at 8.39 µM] | activity change, negative = cytotoxicity [17] 1.33% [at 8.39 µM]

CN1CCN(C(c2ccccc2)c2ccccc2)CC1
inactive: Potency [1] | Potency [2] | Potency [3] | Potency [20] | Potency [4] | Potency [5] | outcome [8] | Potency [10] | Potency [11] | Potency [12] | Potency [13] | Potency [14] | Potency [15] | Potency [16] | Potency [18] | Potency [19] | Potency [17]

O=CC1CC=CCC1 (stereo unspecified)
inactive: Potency [1] | Potency [2] | Potency [3] | Potency [4] | Potency [5] | Potency [6] | Potency [7] | outcome [8] | Potency [9] | Potency [12] | Potency [13] | Potency [14] | Potency [15] | Potency [16] | Potency [18] | Potency [19] | Potency [17]

COc1ccnc(CS(=O)c2nc3ccc(OC(F)F)cc3[nH]2)c1OC (stereo unspecified)
inactive: Potency [1] | Potency [3] | Potency [20] | Potency [4] | Potency [5] | Potency [6] | Potency [7] | outcome [8] | Potency [9] | Potency [10] | Potency [11] | Potency [12] | Potency [13] | Potency [15] | Potency [16] | Potency [18] | Potency [19] | Potency [17]

O=C1c2ccccc2S(=O)(=O)N1CCCCN1CCN(c2ncccn2)CC1
inactive: Potency [1] | Potency [3] | Potency [20] | Potency [4] | Potency [5] | Potency [6] | Potency [7] | outcome [8] | Potency [9] | Potency [12] | Potency [13] | Potency [15] | Potency [16] | Potency [18] | Potency [19] | Potency [17]

O=C1C(O)=C(O)C(=O)C(O)=C1O
inactive: Potency [1] | Potency [3] | Potency [20] | Potency [4] | Potency [6] | Potency [7] | outcome [8] | Potency [9] | Potency [10] | Potency [11] | Potency [12] | Potency [13] | Potency [15] | Potency [16] | Potency [18] | Potency [19] | Potency [17]

Cc1ncc(CO)c(C=O)c1O
inactive: Potency [1] | Potency [3] | Potency [20] | Potency [4] | Potency [5] | Potency [6] | Potency [7] | outcome [8] | Potency [9] | Potency [10] | Potency [11] | Potency [12] | Potency [13] | Potency [15] | Potency [16] | Potency [18] | Potency [19] | Potency [17]

CCN(CC)CCOC(=O)C(c1ccccc1)C1CCCCC1 (stereo unspecified)
inactive: Potency [1] | Potency [3] | Potency [20] | Potency [4] | Potency [5] | Potency [10] | Potency [11] | Potency [12] | Potency [13] | Potency [15] | Potency [16] | Potency [18]
active: Potency [9] 15 µM | Potency [19] 26.6 µM

C[N+]1(CC2COC(c3ccccc3)(C3CCCCC3)O2)CCCCC1 (stereo unspecified)
inactive: Potency [1] | Potency [3] | Potency [20] | Potency [4] | Potency [5] | Potency [6] | Potency [7] | outcome [8] | Potency [10] | Potency [11] | Potency [13] | Potency [15] | Potency [16] | Potency [18] | Potency [19] | Potency [17]

OCCN1CCN(CCCN2c3ccccc3C=Cc3ccccc32)CC1
inactive: Potency [1] | Potency [3] | PLD induction [20] 0.496% [at 7.66 µM] | Potency [4] | Potency [5] | outcome [8] | Potency [10] | Potency [12] | Potency [16] | Potency [18] | Potency [19]
active: Potency [20] 12.6 µM | Potency [6] 11.9 µM | Potency [13] 5.31 µM

NCC(=O)CCC(=O)O
inactive: Potency [1] | Potency [3] | Potency [20] | Potency [4] | Potency [5] | Potency [6] | Potency [7] | Potency [9] | Potency [10] | Potency [11] | Potency [12] | Potency [13] | Potency [15] | Potency [16] | Potency [18] | Potency [19] | Potency [17]
